Out of some 56,000 sequences screened, about 2,300 (4.1%) were called active. Cut-off read from the data, not from the text of the source: active = GI50 up to about 1.1 µM and inactive = higher. Only a sample is shown. Results with a measured potency or affinity are listed apart.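 Tested at 5 concentrations; 48 h exposure; 96-well plates; endpoints linearly interpolated, else capped at highest concentration. GI50 = concentration required for 50% inhibition of growth.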

This is an account of results in ChEMBL document CHEMBL1201862, “PubChem BioAssay data set” (2004).

This experiment deals with TK-10. The experiment can be described thus: NCI tumour cell line growth inhibition, 48 h.
“[Bis(aminomethyl)ethylmethylsilane]tetrachloroplatinum(IV), CHEMBL2146192” had a GI50 of 13.1 µM.

“[Bis(aminomethyl)tetramethylenesilane]dichloropaltinum(II), CHEMBL2146205” showed a GI50 of 32.2 µM.

In turn, “[Bis(aminomethyl)dimethylsilane]tetrachloroplatinum(IV), CHEMBL2146190” gave a GI50 of 9.48 µM.

With “[Bis(aminomethyl)diethylsilane]tetrachloroplatinum(IV), CHEMBL2146203”, the GI50 came to 13.4 µM.

Take “mu-(1,7-nanodiamine-N,N')bis-(cis-aminedichloroplatimum (II)), CHEMBL2146215”: the GI50 was determined as 62.8 µM.

“[Bis(aminomethyl)pentamethylenesilane]tetrachloropaltinum(IV), CHEMBL2146204”: the GI50 came to 17.1 µM.

As for “[Bis(aminomethyl)dimethylsilane]dichloroplatinum (II), CHEMBL2146201”, the GI50 turned out to be 24.6 µM.

The substance “cis-Bis[[(trimethylsilyl)methyl]amino]tetrachloroplatinum(IV), CHEMBL2146191” displayed a GI50 of 13.2 µM.

Substance CISPLATIN, CHEMBL11359 had a GI50 of 6.64 µM.

Turning to “[Bis(aminomethyl)tetramethylenesilane]tetrachloropaltinum(IV), CHEMBL2146189”, the GI50 amounted to 9.91 µM.

On to “[Bis(aminomethyl)pentamethylenesilane]dichloropaltinum(II), CHEMBL2146202”, for which the GI50 was 12.7 µM.
